Compound activity: PubChem, National Center for Advancing Translational Sciences (NCATS)
D3 antag = D3 dopamine receptor (human) antagonism. D3R cells, DiscoveRx beta-arrestin luminescence, antagonist mode; hits give low values. max response, negative = inhibition, %. 2.5% of 360,000 active. AID 652054; in the data active = max response below about -50%; inconclusive = no clear call, values can overlap the other calls; note: % is set by controls: 0 for no effect and ±100 for the full control effect
Target sequence (P35462 whole entry, looked up): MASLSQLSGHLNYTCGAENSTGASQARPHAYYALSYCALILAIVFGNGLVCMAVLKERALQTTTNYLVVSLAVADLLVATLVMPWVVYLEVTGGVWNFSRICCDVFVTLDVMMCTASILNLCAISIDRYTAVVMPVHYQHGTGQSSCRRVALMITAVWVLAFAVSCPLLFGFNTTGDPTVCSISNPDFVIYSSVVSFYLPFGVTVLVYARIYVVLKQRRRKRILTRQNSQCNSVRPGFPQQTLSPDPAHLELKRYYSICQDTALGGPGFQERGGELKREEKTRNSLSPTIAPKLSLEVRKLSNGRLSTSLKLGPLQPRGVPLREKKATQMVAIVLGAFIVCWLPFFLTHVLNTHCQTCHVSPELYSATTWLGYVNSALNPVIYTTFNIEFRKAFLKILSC
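Cells plated overnight at 1500 cells/well, then exposed to library compounds with dopamine controls for 90 minutes at 37 degrees C. DiscoveRx reagent added for 30–60 minutes at room temperature; luminescence read, quantitative HTS format.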
ClpP mod = qHTS Assay for Activators of ClpP | 1.9% of 340,000 active | purified B. subtilis ClpP, FRET peptide cleavage, 20 min | AID 651965, 2013 | ATP-dependent Clp protease proteolytic subunit (Bacillus subtilis (strain 168)), P80244 | Potency, µM (doses to about 57.5 µM), without a hit: at the highest dose activity change, negative = active; active = well fitted falling curve with a large enough effect; inconclusive = small, poorly fitted or top-dose-only effect; inactive = no such curve, though single readings can be large or run the other way; note: potency is the fitted concentration of half-maximal effect; the source files actives as falling curves though it sought activators and does not explain the sign; nearly all actives have a fitted effect of over 65% in size
Target sequence (P80244 whole entry, looked up): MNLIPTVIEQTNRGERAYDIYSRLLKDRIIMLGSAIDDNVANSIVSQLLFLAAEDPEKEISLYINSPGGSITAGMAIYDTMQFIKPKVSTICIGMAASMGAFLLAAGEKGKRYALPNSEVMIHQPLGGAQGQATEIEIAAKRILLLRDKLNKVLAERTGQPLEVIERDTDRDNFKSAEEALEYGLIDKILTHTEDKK
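Purified B. subtilis ClpP, 10 microg/mL final in Tris/HCl pH8 with KCl, BSA, glycerol and Tween-20, cleaved an Abz/nitrotyrosine-quenched decapeptide. Fluorescence (ex 320, em 430) was read at 0 and 20 min at room temperature. Delta was normalized to 5.8 microM ADEP and DMSO/no-enzyme controls.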
DRD3 agonist = agonists of human D3 dopamine receptor; P35462; D3R DiscoveRx beta-arrestin cells, luminescence, 90 min; max activation, %; 0.58% of 410,000 active; AID 652048; in the data active = max activation above about 30%; note: 0% is about no effect
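Cells at 1500/well, incubated overnight, then treated with pinned compounds (dopamine as control) for 90 min at 37 degrees C. DiscoveRx reagent added for 30 - 60 minutes at room temperature; luminescence read.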
IL-1B inflam inh = inhibitors of inflammasome signaling (IL-1 beta secretion) | THP-1 LPS/ATP IL-1B secretion, AlphaLISA, 16 h; hits give low values | 4.7% of 360,000 active | activity change, % at 57.5 µM; in the data active = activity change below about -50%; inconclusive = mostly about -30% to -49%; note: % is set by controls: 0 for no effect and ±100 for the full control effect
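THP-1 cells pretreated 1 hr with compounds (up to 57.5 uM final), then stimulated with LPS (250 ng/mL final) plus ATP (1.25 mM final); secreted IL-1B measured by AlphaLISA after 16 hr, decreased signal indicating inhibition.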
DT40 TDP1 CPT = growth inhibition of DT40 Tdp1-/-;hTDP1 cells with camptothecin (screen for TDP1 inhibitors); chicken DT40 Tdp1-/-;hTDP1 cells + 20 nM CPT, ATP luminescence, 48 h; Potency, µM (top dose mostly 46.2 µM), for the others: top-dose activity change, negative = growth inhibition, hits mostly inhibitors; 12% of 420,000 active; AID 686979; note: potency is the fitted concentration of half-maximal effect; % is set by controls: 0 for no effect and ±100 for the full control effect; nearly all actives have a fitted effect of over 55% in size
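Cell growth measured by CellTiter-Glo luminescence after a minimum 48 h, 37 C compound exposure with 20 nM CPT in Tdp1-knockout DT40 cells stably expressing hTDP1, seeded 400/well; qHTS titration format.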
DT40 TDP1 no CPT = qHTS for Inhibitors of human tyrosyl-DNA phosphodiesterase 1 (TDP1): qHTS in cells in absence of CPT. DT40 Tdp1-/- hTDP1 cells, no CPT, ATP luminescence, 48 h. Potency, µM (top dose mostly 46.2 µM), without a hit: top-dose activity change, negative = growth inhibition, hits mostly inhibitors. 15% of 420,000 active. AID 686978, 2013; note: potency is the fitted concentration of half-maximal effect; % is set by controls: 0 for no effect and ±100 for the full control effect; nearly all actives have a fitted effect of over 55% in size
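A cellular qHTS used chicken DT40 cells lacking endogenous Tdp1 but carrying stably transfected human TDP1. Compounds were applied without camptothecin, and cell growth kinetics were judged by ATP-dependent luminescence after ≥48 hr.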
Active calls of the source: *. Compounds with a hit are over-represented: about 21% of the library has one in this group of screens. Unless noted, calls come from the whole dose curve; as a rule, active = well fitted inhibition curve with a large enough effect; inconclusive = small, poorly fitted or top-dose-only effect; inactive = flat fitted curve, though single readings scatter.

For CC12CCC(C(=O)n3c1nc1ccccc13)C2(C)C (configuration not stated) the results were D3 antag 11.9, ClpP mod -2.2%, DRD3 agonist 4.0, IL-1B inflam inh inconclusive, DT40 TDP1 CPT 18.4µM* and DT40 TDP1 no CPT 20.6µM*.
Screening COCCN(C(=O)CSc1nnc(-c2ccccc2OC)o1)c1c(N)n(CC(C)C)c(=O)[nH]c1=O returned D3 antag -8.2, ClpP mod -6.6%, DRD3 agonist 4.6, IL-1B inflam inh 3.3, DT40 TDP1 CPT -4.6% and DT40 TDP1 no CPT 4.1%.
For Cc1ccccc1-c1cncnc1NC1CCNCC1 the results were DT40 TDP1 CPT -3.3% and DT40 TDP1 no CPT -5.4%.
For CC(=O)Nc1ccc([N+](=O)[O-])c(CS(=O)(=O)c2ccc(C)cc2)c1[N+](=O)[O-] the results were D3 antag -25.5, DRD3 agonist -17.6, IL-1B inflam inh 45.1, DT40 TDP1 CPT inconclusive and DT40 TDP1 no CPT 23.1µM*.
Screening Cc1ccc(NC(=O)c2ccccc2OCC(=O)Nc2ccccc2F)cc1S(=O)(=O)N(C)C returned D3 antag 29.3, ClpP mod inconclusive, DRD3 agonist -4.7, IL-1B inflam inh -17.8, DT40 TDP1 CPT 16.4µM* and DT40 TDP1 no CPT 20.6µM*.
Cc1ccccc1-c1cc(C(=O)N2CCCC2)c2ccccc2n1 was read as D3 antag 4.4, ClpP mod -3.5%, DRD3 agonist 4.9, IL-1B inflam inh -6.9, DT40 TDP1 CPT 1.1% and DT40 TDP1 no CPT inconclusive.
Screening COCCN=c1scc(-c2cccs2)n1/N=C(\C)c1ccco1 returned D3 antag 0.3, ClpP mod -5.8%, DRD3 agonist 1.8, IL-1B inflam inh inconclusive, DT40 TDP1 CPT inconclusive and DT40 TDP1 no CPT inconclusive.
Screening CCOc1cc(CNCCc2ccc(S(N)(=O)=O)cc2)ccc1OCc1ccccc1 returned D3 antag inconclusive, ClpP mod -0.5%, DRD3 agonist -2.4, IL-1B inflam inh -53.9*, DT40 TDP1 CPT 11.6µM* and DT40 TDP1 no CPT 11.6µM*.
Screening CC(=O)Nc1ccc(S(=O)(=O)Nc2nc(C)nc3sc(C)c(C)c23)cc1 returned D3 antag -15.2, ClpP mod -2.4%, DRD3 agonist 1.4, IL-1B inflam inh 31.0, DT40 TDP1 CPT -29.4% and DT40 TDP1 no CPT 12.0%.
For CCCN(CCC)CCCNC(=O)c1cn(-c2ccc(OC)cc2)c(=O)c2ccccc12 the results were D3 antag 1.0, ClpP mod -4.0%, DRD3 agonist -2.4, IL-1B inflam inh -12.6, DT40 TDP1 CPT 1.2% and DT40 TDP1 no CPT 22.3%.
CC(=O)Oc1ccc(C2OC(=O)c3ccccc3N2C(C)=O)cc1 (configuration not stated) was read as D3 antag -9.9, ClpP mod 25.1µM*, DRD3 agonist -17.3, IL-1B inflam inh inconclusive, DT40 TDP1 CPT -3.8% and DT40 TDP1 no CPT -26.0%.
For CCCC(=O)Nc1ccc(Sc2ccc([N+](=O)[O-])cc2)cc1 the results were D3 antag -15.2, ClpP mod 0.6%, DRD3 agonist -2.3, IL-1B inflam inh inconclusive, DT40 TDP1 CPT 2.31µM* and DT40 TDP1 no CPT 2.31µM*.
`CS(=O)(=O)c1cc([N+](=O)[O-])c(Sc2nc3ccccc3[nH]2)c([N+](=O)[O-])c1` gave D3 antag -51.4*, ClpP mod -3.1%, DRD3 agonist -24.0, IL-1B inflam inh 9.8, DT40 TDP1 CPT 2.91µM* and DT40 TDP1 no CPT 4.61µM*.
Screening N#CCc1nn2c3c(cnc2c1C#N)C(=O)CCC3 returned D3 antag 5.5, DRD3 agonist 2.6, IL-1B inflam inh 15.4, DT40 TDP1 CPT -4.7% and DT40 TDP1 no CPT -22.4%.
`COC(=O)C1=CN(Cc2ccc(OC)cc2)C=C(C(=O)OC)C1c1cccs1` gave D3 antag 55.0, DRD3 agonist -6.9, IL-1B inflam inh -10.5, DT40 TDP1 CPT -10.5% and DT40 TDP1 no CPT inconclusive.
`CC1Sc2ccc(S(=O)(=O)CCC(=O)Nc3ccc(C(C)C)cc3)cc2NC1=O` (configuration not stated) gave D3 antag 2.7, ClpP mod -1.0%, DRD3 agonist -0.3, IL-1B inflam inh 94.4, DT40 TDP1 CPT inconclusive and DT40 TDP1 no CPT -29.6%.
Screening COc1ccc(C(=O)N2CCN(C(=O)COc3ccc(Br)cc3)CC2)cc1OC returned ClpP mod -0.5%, DRD3 agonist 15.4, DT40 TDP1 CPT inconclusive and DT40 TDP1 no CPT inconclusive.
Screening Cc1ccc(S(=O)(=O)N2CCCCC2)cc1NC(=O)CNCc1ccco1 returned D3 antag 0.9, ClpP mod -0.2%, DRD3 agonist 38.3*, IL-1B inflam inh 15.6, DT40 TDP1 CPT -25.6% and DT40 TDP1 no CPT -17.5%.
COc1ccc(OCCNc2cc(N3CCCCC3)ccc2[N+](=O)[O-])cc1 was read as D3 antag -14.0, ClpP mod -2.9%, DRD3 agonist -6.0, IL-1B inflam inh inconclusive, DT40 TDP1 CPT 18.4µM* and DT40 TDP1 no CPT 23.1µM*.
Screening COc1cccc2cc(-c3nc4sc(C(=O)Nc5ccc(F)cc5F)c(C)c4c(=O)[nH]3)c(=O)oc12 returned ClpP mod -2.3%, DRD3 agonist -0.1, DT40 TDP1 CPT -12.8% and DT40 TDP1 no CPT -7.3%.
For COc1cccc(-c2nn(-c3ccccc3)cc2CO)c1 the results were D3 antag 38.8, ClpP mod 0.1%, DRD3 agonist -0.3, IL-1B inflam inh inconclusive, DT40 TDP1 CPT -1.6% and DT40 TDP1 no CPT -15.0%.
Screening Cc1ccc(Cl)cc1NC(=O)C1C2CCC(O2)C1C(=O)O (configuration not stated) returned D3 antag -24.9, ClpP mod 1.0%, DRD3 agonist -3.3, IL-1B inflam inh 19.2, DT40 TDP1 CPT -9.9% and DT40 TDP1 no CPT 2.7%.
Screening COC(=O)c1ccc(N2CCCCC2)c(NS(=O)(=O)c2ccc(C)cc2)c1 returned D3 antag -14.9, ClpP mod -8.9%, DRD3 agonist -15.8, IL-1B inflam inh -2.1, DT40 TDP1 CPT 16.4µM* and DT40 TDP1 no CPT inconclusive.
Screening O=C(O)c1cccc(N2C(=O)c3cc([N+](=O)[O-])cc4cc([N+](=O)[O-])cc(c34)C2=O)c1 returned D3 antag -57.9*, ClpP mod -2.4%, DRD3 agonist -25.4, IL-1B inflam inh -19.7, DT40 TDP1 CPT inconclusive and DT40 TDP1 no CPT inconclusive.
For O=C(CSc1nnc(Cn2nnc3ccccc32)o1)N(Cc1ccc(F)cc1)c1ccccc1 the results were D3 antag 16.1, ClpP mod 0.5%, DRD3 agonist 5.2, IL-1B inflam inh -82.4*, DT40 TDP1 CPT 7.31µM* and DT40 TDP1 no CPT 7.08µM*.
CC1CCN(C(=O)CSc2nc(N)c3c4c(sc3n2)CN(C)CC4)CC1 was read as D3 antag 0.0, ClpP mod 28.2µM*, DRD3 agonist -3.5, IL-1B inflam inh -7.0, DT40 TDP1 CPT inconclusive and DT40 TDP1 no CPT 20.6µM*.
